Laboratory results from PubChem BioAssay (EPA / NIEHS).
Records with an inconclusive call do not appear. Calls of active or inactive are those of the source. Rule for the calls: active = hit-call score of the fitted dose curve at least 0.9, where 1 is the maximum; inconclusive = response in the unintended direction; inactive = score below 0.9.

Each compound was assayed against rat Constitutive Nitric Oxide Synthase (CNOS), Nos1 (gene 24598) (UniProt P29476) (assay: NVS_ENZ_rCNOS: NovaScreen (NVS) Enzymatic Assay for rat Constitutive Nitric Oxide Synthase (CNOS) (AID 2283236)).
rat Constitutive Nitric Oxide Synthase (CNOS), Nos1 (gene 24598), sequence (P29476 whole entry, looked up): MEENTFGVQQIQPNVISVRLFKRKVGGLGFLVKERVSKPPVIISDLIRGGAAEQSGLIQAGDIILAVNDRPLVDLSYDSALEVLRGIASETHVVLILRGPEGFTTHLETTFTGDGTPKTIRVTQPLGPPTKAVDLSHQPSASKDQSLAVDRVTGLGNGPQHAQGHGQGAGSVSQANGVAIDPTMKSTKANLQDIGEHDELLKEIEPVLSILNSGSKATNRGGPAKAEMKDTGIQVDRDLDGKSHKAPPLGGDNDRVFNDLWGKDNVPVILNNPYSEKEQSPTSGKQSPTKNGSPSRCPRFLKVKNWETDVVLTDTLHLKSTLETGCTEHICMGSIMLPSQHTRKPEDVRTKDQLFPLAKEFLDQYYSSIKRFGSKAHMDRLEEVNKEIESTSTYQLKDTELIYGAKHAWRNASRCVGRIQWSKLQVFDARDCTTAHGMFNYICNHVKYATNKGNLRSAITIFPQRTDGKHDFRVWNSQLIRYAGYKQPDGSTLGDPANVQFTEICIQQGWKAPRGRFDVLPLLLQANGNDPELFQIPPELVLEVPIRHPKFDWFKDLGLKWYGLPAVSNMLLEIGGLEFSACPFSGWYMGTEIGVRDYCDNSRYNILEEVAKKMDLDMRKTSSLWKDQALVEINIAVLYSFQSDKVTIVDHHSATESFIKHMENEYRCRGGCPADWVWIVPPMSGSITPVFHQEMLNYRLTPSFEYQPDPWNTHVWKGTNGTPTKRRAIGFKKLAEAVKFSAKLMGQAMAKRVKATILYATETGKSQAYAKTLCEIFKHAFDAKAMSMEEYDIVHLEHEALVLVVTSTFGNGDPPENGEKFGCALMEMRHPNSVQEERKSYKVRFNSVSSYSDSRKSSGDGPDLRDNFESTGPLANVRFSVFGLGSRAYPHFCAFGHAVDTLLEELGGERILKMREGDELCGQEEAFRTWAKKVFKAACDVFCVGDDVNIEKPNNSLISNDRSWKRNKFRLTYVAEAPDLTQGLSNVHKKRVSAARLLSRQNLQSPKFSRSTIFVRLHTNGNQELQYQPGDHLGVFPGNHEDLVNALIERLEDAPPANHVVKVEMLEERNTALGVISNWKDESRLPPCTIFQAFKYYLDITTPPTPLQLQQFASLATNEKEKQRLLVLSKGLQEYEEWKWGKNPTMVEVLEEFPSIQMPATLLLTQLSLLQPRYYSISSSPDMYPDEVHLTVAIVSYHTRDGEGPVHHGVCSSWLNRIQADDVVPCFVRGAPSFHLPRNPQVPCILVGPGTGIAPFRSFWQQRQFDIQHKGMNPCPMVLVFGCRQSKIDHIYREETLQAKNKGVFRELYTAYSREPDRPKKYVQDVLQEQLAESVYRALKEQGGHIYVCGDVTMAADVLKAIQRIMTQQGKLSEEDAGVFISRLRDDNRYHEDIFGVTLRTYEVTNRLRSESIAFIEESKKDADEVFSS
Summary of the method: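 Single 25 uM duplicate screen, then concentration series to 50 uM for chemicals meeting threshold. Rat brain membrane-derived CNOS activity detected radiometrically by filtration and scintillation counting, 1 h after compound addition; DMSO as baseline.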

Row | Compound | outcome | AC50
1 | CCOC(=O)C(C)Oc1ccc(Oc2nc3ccc(Cl)cc3o2)cc1 (centres undefined) | inactive | 
2 | CCOC(=O)[C@H](C)Oc1ccc(Oc2nc3ccc(Cl)cc3o2)cc1 |  | 9.56 µM (active)
3 | COC(=O)c1ccc(CNS(C)(=O)=O)cc1S(=O)(=O)NC(=O)Nc1nc(OC)cc(OC)n1 |  | 7.99 µM (active)
4 | CCCCC(CC)COC(=O)c1ccccc1C(=O)O (centres undefined) | inactive | 
5 | N#CSCSc1nc2ccccc2s1 |  | 6.64 µM (active)

What follows are compounds tested against sheep Cyclooxygenase-1 (Cox1), PTGS1 (gene 443551) (UniProt P05979) (assay: NVS_ENZ_oCOX1: NovaScreen (NVS) Enzymatic Assay for sheep Cyclooxygenase-1 (Cox1) (AID 2283239);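 note: actives reduce cyclooxygenase activity so potencies are for inhibitors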).
sheep Cyclooxygenase-1 (Cox1), PTGS1 (gene 443551), sequence (P05979 whole entry, looked up): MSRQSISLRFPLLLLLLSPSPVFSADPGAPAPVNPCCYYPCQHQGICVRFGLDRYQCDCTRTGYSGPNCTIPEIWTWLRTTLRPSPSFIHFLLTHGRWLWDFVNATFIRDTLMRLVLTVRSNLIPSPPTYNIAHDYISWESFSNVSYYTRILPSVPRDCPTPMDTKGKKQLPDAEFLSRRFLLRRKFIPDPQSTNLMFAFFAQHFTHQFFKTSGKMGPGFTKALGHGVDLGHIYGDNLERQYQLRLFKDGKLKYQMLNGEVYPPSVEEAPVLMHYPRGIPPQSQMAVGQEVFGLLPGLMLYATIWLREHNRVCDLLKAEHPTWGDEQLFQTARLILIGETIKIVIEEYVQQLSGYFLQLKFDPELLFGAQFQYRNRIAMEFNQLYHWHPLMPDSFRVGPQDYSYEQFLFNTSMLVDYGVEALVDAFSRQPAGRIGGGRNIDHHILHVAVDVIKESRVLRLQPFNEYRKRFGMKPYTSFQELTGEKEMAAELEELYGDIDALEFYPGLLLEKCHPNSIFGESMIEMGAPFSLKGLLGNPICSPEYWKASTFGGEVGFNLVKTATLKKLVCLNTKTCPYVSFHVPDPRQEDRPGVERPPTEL
Experimental: NVS_ENZ_oCOX1 is a biochemical, single-readout assay that uses extracted gene-proteins from Ovine seminal vesicles in a tissue-based cell-free assay. Measurements were taken 0.66 hour after chemical dosing in a 96-well plate.NVS_ENZ_oCOX1 is one of one assay component(s) measured or calculated from the NVS_ENZ_oCOX1 assay. It is designed to make measurements of enzyme activity, a form of enzyme reporter, as detected with absorbance signals by Colorimetric technology.Data from the assay component NVS_ENZ_oCOX1 was analyzed into 1 assay endpoint. This assay endpoint, NVS_ENZ_oCOX1, was analyzed in the positive analysis fitting direction relative to DMSO as the negative control and baseline of activity. Using a type of enzyme reporter, loss-of-signal activity can be used to understand changes in the enzymatic activity as they relate to the gene PTGS1. Furthermore, this assay endpoint can be referred to as a primary readout, because this assay has produced multiple assay endpoints where this one serves a enzymatic activity function. To generalize the intended target to other relatable targets, this assay endpoint is annotated to the oxidoreductase intended target family, where the subfamily is cyclooxygenase.
(§1) Binding assays used specific radioligands (tritiated, iodinated) with non-radioactive competitive displacement ligands in agonist or antagonist protocols (as indicated) and various reference compounds and inhibitors to titrate specific binding to receptors and transporters. Most enzyme assays (CYPs, kinases, phosphatases, proteases, HDACs) used recombinant protein and specific substrates (fluorescence mostly, some colorimetric and radioactive) and inhibitors, followed by a biochemical separation of substrate and product. All assays for the biochemical HTS were initially run in duplicate at a single concentration (10 uM for CYP450 assays and 25 uM for all others). […] Each assay was run with positive and negative controls, and concurrent controls on every plate. The follow-up (secondary) screen tested active chemical-pairs in concentration series, as well as a few additional assays not tested in the primary screen, some selected negative inactives, and several cases re-run in the concentration series for confirmatory purposes.

Row | Compound | outcome | AC50
6 | CCCN(CCC)c1c([N+](=O)[O-])cc(C(F)(F)F)c(N)c1[N+](=O)[O-] | inactive | 
7 | C[C@]12C[C@H](O)[C@H]3[C@@H](CCC4=CC(=O)CC[C@@]43C)[C@@H]1CC[C@@H]2C(=O)CO | inactive | 
8 | CC(=O)[C@H]1CC[C@H]2[C@@H]3CCC4=CC(=O)CC[C@]4(C)[C@H]3CC[C@]12C |  | 17.7 µM (active)
9 | CC(C)(c1ccc(O)cc1)c1ccc(O)cc1 | inactive | 
10 | N#CSCSc1nc2ccccc2s1 | inactive | 
11 | S=C(S)NCCNC(=S)S.[Mn+2].[S-]C([S-])=NCCN=C([S-])[S-].[Zn+2] | inactive | 

What follows are compounds tested against Adenosine receptor A1 (Bos taurus) (UniProt P28190) (assay: NVS_GPCR_bAdoR_NonSelective: NovaScreen (NVS) G Protein-Coupled Receptor Assay for bovine Adenosine Receptor (AdoR), Non-selective Binding (AID 2283244)).
Adenosine receptor A1 (Bos taurus), sequence (P28190 whole entry, looked up): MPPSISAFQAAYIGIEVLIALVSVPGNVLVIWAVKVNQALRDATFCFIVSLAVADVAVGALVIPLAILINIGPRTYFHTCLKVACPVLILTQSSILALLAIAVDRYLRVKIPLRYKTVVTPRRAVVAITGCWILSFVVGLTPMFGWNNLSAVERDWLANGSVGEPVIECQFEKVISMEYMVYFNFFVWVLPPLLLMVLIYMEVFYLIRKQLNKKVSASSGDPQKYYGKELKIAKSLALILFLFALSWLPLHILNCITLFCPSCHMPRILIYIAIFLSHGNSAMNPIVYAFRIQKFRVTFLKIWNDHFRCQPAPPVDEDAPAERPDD
Summary of the method: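 Cell-free binding with membranes from bovine striatum: radioligand displaced by test chemical, read after 1 h by filtration and scintillation. Single-point 25 uM duplicate primary, 50 uM top concentration in follow-up curves, DMSO baseline.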

Row | Compound | AC50 | outcome
12 | N[C@@H](Cc1cc(I)c(Oc2ccc(O)c(I)c2)c(I)c1)C(=O)O | 3.2 µM (active) | 
13 | CCNc1nc(N)nc(Cl)n1 |  | inactive
14 | CCCN(CCC)c1c([N+](=O)[O-])cc(C(F)(F)F)c(N)c1[N+](=O)[O-] |  | inactive
15 | COC(=O)c1cccc(C)c1S(=O)(=O)NC(=O)Nc1nc(OCC(F)(F)F)nc(N(C)C)n1 | 5.12 µM (active) | 
16 | O=C(c1ccc(O)cc1O)c1ccc(O)cc1O | 3.39 µM (active) | 

The compounds below were run against human Serotonin, 5-Hydroxytryptamine Receptor 2A (5HT2A), HTR2A (gene 3356) (UniProt P28223) (assay: NVS_GPCR_h5HT2A: NovaScreen (NVS) G Protein-Coupled Receptor Assay for human Serotonin, 5-Hydroxytryptamine Receptor 2A (5HT2A) (AID 2283249)).
human Serotonin, 5-Hydroxytryptamine Receptor 2A (5HT2A), HTR2A (gene 3356), sequence (P28223 whole entry, looked up): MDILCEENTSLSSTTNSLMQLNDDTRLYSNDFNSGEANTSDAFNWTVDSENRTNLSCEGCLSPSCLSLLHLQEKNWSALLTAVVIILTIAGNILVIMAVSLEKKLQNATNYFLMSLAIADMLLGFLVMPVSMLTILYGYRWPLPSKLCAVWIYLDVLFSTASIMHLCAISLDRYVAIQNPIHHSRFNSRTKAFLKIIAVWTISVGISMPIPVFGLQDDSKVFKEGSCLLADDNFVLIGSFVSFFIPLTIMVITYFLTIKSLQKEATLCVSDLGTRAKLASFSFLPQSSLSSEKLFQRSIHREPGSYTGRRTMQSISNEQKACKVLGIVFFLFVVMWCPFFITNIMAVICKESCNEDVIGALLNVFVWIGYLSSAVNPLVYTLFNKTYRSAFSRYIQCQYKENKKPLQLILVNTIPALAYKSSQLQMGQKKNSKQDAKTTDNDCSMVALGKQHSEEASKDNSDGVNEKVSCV
Experimental: NVS_GPCR_h5HT2A is a biochemical, single-readout assay that uses extracted gene-proteins from Human cortex in a tissue-based cell-free assay. Measurements were taken 1.5 hours after chemical dosing in a 48-well plate.NVS_GPCR_h5HT2A is one of one assay component(s) measured or calculated from the NVS_GPCR_h5HT2A assay. It is designed to make measurements of radioligand binding, a form of binding reporter, as detected with scintillation counting signals by Filter-based radiodetection technology.Data from the assay component NVS_GPCR_h5HT2A was analyzed into 1 assay endpoint. This assay endpoint, NVS_GPCR_h5HT2A, was analyzed in the positive analysis fitting direction relative to DMSO as the negative control and baseline of activity. Using a type of binding reporter, loss-of-signal activity can be used to understand changes in the binding as they relate to the gene HTR2A. Furthermore, this assay endpoint can be referred to as a primary readout, because the performed assay has only produced 1 assay endpoint. To generalize the intended target to other relatable targets, this assay endpoint is annotated to the gpcr intended target family, where the subfamily is rhodopsin-like receptor.
as §1, with “The follow-up (secondary) screen tested active chemical-pairs in concentration series, as well as a few additional assays not tested in the primary screen, some selected negative inactives, and several cases re-run in the concentration series for confirmatory purposes.” left out

Row | Compound | outcome
17 | C[C@]12CC[C@@H]3c4ccc(O)cc4C[C@@H](CCCCCCCCCS(=O)CCCC(F)(F)C(F)(F)F)[C@H]3[C@@H]1CC[C@@H]2O (some centres undefined) | inactive
18 | N#CSCSc1nc2ccccc2s1 | inactive
19 | S=C(S)NCCNC(=S)S.[Mn+2].[S-]C([S-])=NCCN=C([S-])[S-].[Zn+2] | inactive
